Drawing on PubChem BioAssay AID504339 (National Center for Advancing Translational Sciences (NCATS), 2011), this text covers Potency for 106 compounds.

The campaign covered roughly 390,000 compounds. About 17,000 (4.4%) were called active. Where a call stands in place of a potency, no number is given. About 8% were inconclusive and are not listed. The sample holds actives, similar compounds and a random draw of the others, so the mix is not that of the screen. The call rests on the fitted dose curve; in most records, active means well fitted inhibition curve with a large enough effect; inconclusive means small, poorly fitted or top-dose-only effect; inactive means no such curve, though single readings can be large or run the other way.
Potency means the concentration at half of the fitted maximal effect.

The target of the assay is Lysine-specific demethylase 4A (Homo sapiens) (UniProt O75164). As to the kind of experiment: qHTS Assay for Inhibitors of JMJD2A-Tudor Domain. Further: nearly all actives have a fitted effect of over 50% in size. The note with it: AlphaScreen JMJD2A-Tudor / H3K4me3 peptide binding; series mostly up to 114 µM.
Chain of Lysine-specific demethylase 4A (Homo sapiens) (O75164 whole entry, looked up, the tested form may be a part): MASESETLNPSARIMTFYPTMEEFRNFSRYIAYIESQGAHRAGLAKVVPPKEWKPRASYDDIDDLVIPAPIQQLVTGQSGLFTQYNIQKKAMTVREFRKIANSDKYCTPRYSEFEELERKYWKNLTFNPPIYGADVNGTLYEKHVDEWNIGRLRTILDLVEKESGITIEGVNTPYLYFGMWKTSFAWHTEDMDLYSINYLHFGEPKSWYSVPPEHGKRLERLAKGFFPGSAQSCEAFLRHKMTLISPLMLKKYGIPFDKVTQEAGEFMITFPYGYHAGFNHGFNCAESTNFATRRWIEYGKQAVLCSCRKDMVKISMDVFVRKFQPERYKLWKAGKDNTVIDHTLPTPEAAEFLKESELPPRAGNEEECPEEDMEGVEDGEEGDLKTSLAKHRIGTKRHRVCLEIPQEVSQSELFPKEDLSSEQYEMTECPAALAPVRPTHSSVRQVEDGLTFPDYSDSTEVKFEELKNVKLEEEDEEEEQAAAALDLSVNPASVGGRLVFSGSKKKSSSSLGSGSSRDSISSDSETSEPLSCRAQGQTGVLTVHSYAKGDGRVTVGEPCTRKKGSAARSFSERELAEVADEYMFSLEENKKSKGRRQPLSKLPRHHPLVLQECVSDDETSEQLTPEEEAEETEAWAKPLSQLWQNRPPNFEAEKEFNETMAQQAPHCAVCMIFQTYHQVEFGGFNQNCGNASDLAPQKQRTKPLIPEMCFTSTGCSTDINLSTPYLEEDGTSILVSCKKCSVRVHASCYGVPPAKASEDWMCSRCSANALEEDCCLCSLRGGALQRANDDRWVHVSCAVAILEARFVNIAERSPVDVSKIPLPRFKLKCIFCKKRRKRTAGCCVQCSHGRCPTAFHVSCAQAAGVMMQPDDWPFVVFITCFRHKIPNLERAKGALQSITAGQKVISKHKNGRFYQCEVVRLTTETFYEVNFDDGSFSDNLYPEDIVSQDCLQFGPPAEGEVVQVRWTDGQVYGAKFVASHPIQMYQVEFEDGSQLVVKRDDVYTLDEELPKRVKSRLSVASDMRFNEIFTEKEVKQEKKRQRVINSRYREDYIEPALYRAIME
Take `Cc1cccc(-n2c(=O)c3c(c4cc(C)ccc4n3C)n(CC(=O)Nc3ccccc3Cl)c2=O)c1`: the Potency result was “inactive”.
On to `Oc1ccccc1-c1nc(/C=C/c2ccc(F)cc2)no1`, for which the Potency entry was “inactive”.
Regarding `C/C(=N/NC(=O)CC(=O)N/N=C(\C)c1ccc([N+](=O)[O-])cc1)c1ccc([N+](=O)[O-])cc1`, the Potency entry is “inactive”.
As for `COc1ccccc1N1CCN(c2nc(C)cc(=O)[nH]2)CC1`, the Potency entry was “inactive”.
For the compound `COc1ccc(CCN2C(=O)c3oc4cc(C)cc(C)c4c(=O)c3C2c2ccccc2F)cc1OC` (stereo unspecified), the Potency result is “inactive”.
For `CC(C)c1ccc(NS(=O)(=O)c2ccc3[nH]cc(C(=O)NC4CCCC4)c(=O)c3c2)cc1`, the Potency result was “inactive”.
In the case of `COc1cccc2c1C(=O)c1c(O)c3c(c(O)c1C2=O)CC(O)(C(C)=NNC(=O)c1ccc(Cl)c(Cl)c1)CC3OC1CC(N)C(O)C(C)O1` (stereo unspecified), the Potency was 50.1 µM (active).
On to `COc1ccc(-c2nc(SCC(=O)N3CCCC3)n[nH]2)cc1`, for which the Potency result is “inactive”.
Regarding `COc1ccccc1C(=O)N1CCN=C1SCc1cccnc1`, the Potency result was “inactive”.
Under `CCCOc1cccc(C(=O)Nc2cccc(NC(=O)c3ccc(C(C)(C)C)cc3)c2)c1` stands “inactive”; under `O=C(OC12CC3CC(CC(C3)C1)C2)c1ccc(NCc2cc(O)ccc2O)cc1`, 56.2 µM (active).
Consider `COc1cccc2c1cc1c(=O)n(CC(=O)N3CCN(c4ccccc4)CC3)nc(C)n12`, for which the Potency result was “inactive”.
With `COc1ccc(S(=O)(=O)c2cn(C)c3cc(N4CCCCC4)c(F)cc3c2=O)cc1`, the Potency entry is “inactive”.
Under `Cc1ccccc1OCC(=O)Nc1c(C(=O)Nc2ccccc2F)oc2ccccc12` stands “inactive”; under `O=C1COc2ccc(S(=O)(=O)Nc3ccc(OC(F)(F)F)cc3)cc2N1`, “inactive”.
In the case of `CCc1ccc(NC(=O)CN2C(=O)C(c3ccccc3)=NC23CCCCCC3)cc1` it was “inactive”; in that of `Cc1ccc(Cl)cc1NC(=O)C(C)n1nnc2sc(-c3ccccc3)cc2c1=O` (stereo unspecified), 50.1 µM (active); in that of `COc1cc(NS(=O)(=O)c2ccc3c(c2)OCC(C(=O)N2CCCC2)O3)cc(OC)c1` (stereo unspecified), “inactive”.
Turning to `COc1ccc(NC(=O)Cn2c(=O)n(CCC(C)C)c(=O)c3cccnc32)cc1Cl`, the Potency result is “inactive”.
For the compound `C[n+]1ccc(C(=O)NCc2ccccc2)cc1`, the Potency result is “inactive”.
In the case of `O=C1CSC(=S)N1/N=C/c1ccc(O)c([N+](=O)[O-])c1` it was 20 µM (active); in that of `CCN(CC)S(=O)(=O)c1cccc(NC(=O)c2ccc(S(=O)(=O)N3CCCC3)cc2)c1`, “inactive”.
With `COc1ccc(CCN2C(=O)CC(N3CCC(C(N)=O)CC3)C2=O)cc1OC` (stereo unspecified), the Potency entry was “inactive”.
In the case of `Cc1cc(C)n2nc(SCC(N)=O)nc2n1` it was “inactive”; in that of `CSc1ccc(CCNC(=O)c2cc(C)nc3c2c(C)nn3-c2cccc(F)c2)cc1`, “inactive”; in that of `COc1ccc(-n2cnc3cc(C(=O)NC4CCCC4)ccc32)cc1`, “inactive”.
For the compound `C=C1CCN(Cc2ccc(OC)cc2)S(=O)(=O)c2ccccc21`, the Potency entry was “inactive”.
As to `COc1ccccc1-n1ccnc1SCC(=O)NC(C)(C)C`, the Potency entry is “inactive”.
Turning to `COc1cc(C(=O)N2CCC(c3ccncc3)CC2)cc(OC)c1OC`, the Potency result is “inactive”.
`CCCNC(=O)CCC(=O)N1Cc2ccccc2Oc2ncccc21`: the Potency entry was “inactive”.
On to `CCC(=O)N1CCc2cc(CNS(=O)(=O)c3ccc(Br)s3)ccc21`, for which the Potency entry was “inactive”.
Take `CCc1c(C)sc(NC(=O)c2cccs2)c1C(N)=O`: the Potency is 89.1 µM (active).
Consider `Fc1ccc(C(Nc2ccc(Cl)c(C(F)(F)F)c2)c2nnc(-c3ccccc3)o2)cc1` (stereo unspecified), for which the Potency result was “inactive”.
On to `COc1ccc(OC)c(CNC(=O)Cn2nc(C)c3c(C)n(-c4ccccc4)nc3c2=O)c1`, for which the Potency result was “inactive”.
Turning to `COc1ccc(N2CCN(Cc3ccc(Br)s3)CC2)cc1`, the Potency is 3.55 µM (active).
Turning to `COc1ccc(-c2cc(C3CCN(c4ncccc4[N+](=O)[O-])CC3)[nH]n2)cc1`, the Potency was 56.2 µM (active).
In the case of `COc1cccc(-n2c(=S)sc3c(=O)n(-c4ccccc4C)c(SCC(=O)O)nc32)c1` it was “inactive”; in that of `CCc1cc2c(cc3c(=O)n(CC(=O)NCc4cccc(Cl)c4)nc(CC)n32)s1`, “inactive”.
Under `CC(C)(C)c1ccc(NC(=O)COC(=O)CCc2nc3ccccc3c(=O)[nH]2)cc1` stands “inactive”; under `COCCNCCOCCOc1cccc(OC)c1`, “inactive”; under `Cc1cc(C(=O)N/N=C/c2cc([N+](=O)[O-])cc(C)c2O)n[nH]1`, 44.7 µM (active).
Regarding `CCC(=O)N1c2ccccc2CC1C(=O)N1CCN(c2cccc(OC)c2)CC1` (stereo unspecified), the Potency result was “inactive”.
As to `COc1ccc(-n2c(C)csc2=S)cc1`, the Potency result was “inactive”.
Turning to `Cc1nnc(N/N=C/c2ccccn2)[nH]c1=O`, the Potency was 20 µM (active).
Regarding `COc1ccc(NS(=O)(=O)c2ccc(Oc3c(C#N)cccc3C#N)cc2)cc1`, the Potency result was “inactive”.
For `N#Cc1ccc(OC2=NS(=O)(=O)c3ccccc32)cc1`, the Potency result was “inactive”.
Regarding `CC(C)(C)c1ccc(OCC(=O)N2CCC(c3nc4ccccc4s3)CC2)cc1`, the Potency result is “inactive”.
For `CCOc1ccc2nc(N3CCC(C(=O)Nc4cc(C)ccc4C)CC3)sc2c1`, the Potency result was “inactive”.
In the case of `CCCc1cc(=S)n2c([nH]c3ccccc32)c1C#N` it was 25.1 µM (active); in that of `CCC(=O)Nc1ccc(C)cc1-c1nc2ccccc2n(Cc2ccccc2)c1=O`, “inactive”.
As for `COC(=O)c1ccc(NC(=O)c2cc(S(=O)(=O)N3CCC(C)CC3)cn2C)cc1`, the Potency result is “inactive”.
For the compound `O=S(=O)(c1ccc(Br)cc1)c1nnn2c1nc(N1CCOCC1)c1sccc12`, the Potency result was “inactive”.
For `Cc1cc(/C=C2/SC(=O)N(CC(=O)OC(C)C)C2=O)c(C)n1C`, the Potency entry was “inactive”.
In the case of `S=c1[nH]nc(-c2cc(-c3ccsc3)n[nH]2)n1-c1ccccc1`, the Potency was 44.7 µM (active).
Turning to `COc1ccc(Br)cc1CNC(=O)c1cc(=O)[nH]c2ccc(S(=O)(=O)N3CCCC3)cc12`, the Potency entry is “inactive”.
Turning to `CCOC(=O)C1CCN(Cc2nnc(-c3cccc(Br)c3)o2)CC1`, the Potency result was “inactive”.
On to `O=C1c2ccccc2C(=O)c2c1cccc2N1CCN(Cc2ccccc2)CC1`, for which the Potency was 14.1 µM (active).
`Cc1cccc(CC(=O)Nc2cccc(-c3cn4cccnc4n3)c2)c1`: the Potency result was “inactive”.
In the case of `S=c1[nH]nc(-c2ccco2)n1/N=C/c1ccccc1` it was 3.55 µM (active); in that of `COc1ccccc1N1CCN(/N=C/c2ccc(O)cc2O)CC1`, “inactive”.
Regarding `CCOC(=O)Cn1c(=O)n(C2CCCCC2)c2nc(-c3cccc(OC)c3)nc(C(N)=O)c21`, the Potency entry is “inactive”.
With `Cc1ccc(C(C)C)cc1OCCN1CCCC1`, the Potency is 79.4 µM (active).
Regarding `O=C(c1ccc2c(c1)N(Cc1ccccc1F)C(=O)c1ccccc1S2(=O)=O)N1CCOCC1`, the Potency result is “inactive”.
On to `COc1ccc(CCNC(=O)COC(=O)c2cc(=O)c3ccccc3o2)cc1`, for which the Potency entry was “inactive”.
`Cn1c(=O)c2c(SCC(=O)NCC3CCCO3)nc(-c3ccccc3F)nc2n(C)c1=O` (stereo unspecified): the Potency entry is “inactive”.
As to `O=C(Nc1ccc(F)cc1F)c1cnn(-c2ccc(F)cc2)c1-n1cccc1`, the Potency result is “inactive”.
With `COc1ccc(CC(=O)NCC(=O)N/N=C/c2cc(Br)ccc2OC)cc1`, the Potency entry was “inactive”.
In the case of `COc1ccc(-c2cc(C(=O)NC(Cc3c[nH]c4ccccc34)C(=O)O)c(C)o2)cc1OC` (stereo unspecified), the Potency is 22.4 µM (active).
Regarding `CCOC(=O)c1ccccc1CN1C(=O)c2ccccc2S1(=O)=O`, the Potency result was “inactive”.
Take `Brc1cccc(-c2nnn3c2nc(NC2CCCCC2)c2ccccc23)c1`: the Potency entry was “inactive”.
On to `CC1=C(c2ccc(Cl)cc2)S(=O)(=O)N=C1N1CCN(c2cc(C)ccc2C)CC1`, for which the Potency entry is “inactive”.
Under `CN1CCN(CCC(=O)N/N=C/C=C2\N(C)c3ccccc3C2(C)C)CC1` stands “inactive”.
In the case of `O=C(Nc1ccc(F)cc1F)c1ccc2c(=O)n3c(nc2c1)CCCCC3` it was “inactive”; in that of `O=C(Nc1ccccc1)Oc1cccc2cccnc12`, 15.8 µM (active).
In the case of `CCOC(=O)N1CCN(C(c2cccnc2)c2ccc3cccnc3c2O)CC1` (stereo unspecified), the Potency is 17.8 µM (active).
For the compound `S=C(NCCC1=CCCCC1)Nc1ccccc1`, the Potency result was “inactive”.
Regarding `CCn1cc(C(=O)NCCc2ccccc2)c(=O)c2cc(S(=O)(=O)N3CCCCCC3)ccc21`, the Potency result was “inactive”.
In the case of `O=C(COc1ccc(Cl)cc1)Nc1ccc2c(c1)OCO2` it was “inactive”.
Under `Cc1ccc(C)c(S(=O)(=O)c2nnn3c2nc(N2CCOCC2)c2sccc23)c1` stands “inactive”.
`O=C(CCS(=O)(=O)c1cc(Br)cc2c1N(C(=O)C1CC1)CC2)Nc1ccc(C(F)(F)F)cc1`: the Potency entry is “inactive”.
Under `Cc1cc(C)cc(OCC(=O)Nc2nc(-c3ccc(F)cc3)ns2)c1` stands “inactive”; under `Cc1ccccc1-c1nc2cc(NC(=O)c3cccc(OCCC(C)C)c3)ccc2o1`, “inactive”; under `O=C(COC(=O)c1ccc(F)cc1F)Nc1ncccn1`, 28.2 µM (active).
On to `CCCCNC(=O)C1CCC(=O)N1CCc1ccccc1` (stereo unspecified), for which the Potency entry was “inactive”.
`COc1ccc(N2C(=O)C(CC(=O)Nc3ccccc3)N(Cc3ccc(OC)c(OC)c3)C2=O)cc1` (stereo unspecified): the Potency entry is “inactive”.
With `Cc1cc2oc(C(=O)N(Cc3ccc(Cl)cc3)Cc3ccco3)c(C)c2cc1Cl`, the Potency entry was “inactive”.
In the case of `Cc1ccccc1CNC(=O)C1CCCN(S(=O)(=O)N(C)c2ccc(F)cc2)C1` (stereo unspecified), the Potency entry is “inactive”.
Under `Cc1ccc(Cl)cc1N1CCN(C(=O)c2cccn3c(=O)c4cc(Cl)ccc4nc23)CC1` stands “inactive”.
As for `COc1ccc(CCNC(=O)Cn2c(=O)cc(C(F)(F)F)c3c(C)nn(C)c32)c(OC)c1`, the Potency entry is “inactive”.
Consider `C=CCOc1ccc(/C=C2/C(=O)ON=C2C)cc1OCC`, for which the Potency result was “inactive”.
Take `CCc1nn(CC(=O)Nc2cc(C)cc(C)c2)c(=O)c2cc3sccc3n12`: the Potency result was “inactive”.
In the case of `COc1ccc2oc(=O)c(-c3cn4c(n3)sc3cc(OC)ccc34)cc2c1`, the Potency entry was “inactive”.
As to `CC1(C)CC(=O)C=C(N2CCOCC2)C1`, the Potency entry is “inactive”.
Regarding `Cc1ccc(C(=O)CC2(O)C(=O)N(CCc3ccccc3)c3ccc(Br)cc32)cc1` (stereo unspecified), the Potency result was “inactive”.
With `CN(C)[C@@H]1C(=O)C(C(N)=O)=C(O)[C@@]2(O)C(=O)C3=C(O)c4c(O)ccc(Cl)c4[C@@H](O)[C@H]3C[C@@H]12`, the Potency is 25.1 µM (active).
Take `COC(=O)Cc1cc(=O)oc2c(C)c(O)ccc12`: the Potency entry was “inactive”.
Under `C=CCOc1cccc(C2NC(=O)c3ccccc3O2)c1` (stereo unspecified) stands “inactive”.
Consider `COc1ccc(OCCn2cc(C(=O)C3CCCCC3)c3ccccc32)cc1`, for which the Potency entry is “inactive”.
`COc1ccc(S(=O)(=O)Nc2cc3c(C(=O)OC(C)C)c(C)oc3c3ccccc23)cc1`: the Potency result is “inactive”.
For the compound `Cc1ccc(-n2c(SCC(=O)c3ccccc3)nc3c([nH]c4ccccc43)c2=O)cc1`, the Potency result was “inactive”.
With `Cc1cc(/C=N/NC(N)=O)c(C)n1C1CCCCC1`, the Potency result was “inactive”.
In the case of `CCOC(=O)c1nnn2c3ccccc3c(=O)n(C)c12`, the Potency entry is “inactive”.
On to `CCCS(=O)(=O)Nc1cccc(-c2cn3ccsc3n2)c1`, for which the Potency entry was “inactive”.
Consider `CCOCCCNCc1ccc(OCc2ccc(F)cc2)c(OC)c1`, for which the Potency result was “inactive”.
In the case of `Cc1ccc(N=C2NC(=O)/C(=C/C=C/c3ccco3)S2)cc1C` it was 39.8 µM (active); in that of `Cc1ccc(CNC(=O)CSc2c3c(nc4cc(Cl)ccc24)CCCC3)cc1`, “inactive”.
